Experimental data from paper PMC4336329 (PLoS ONE, 2015).
About 14,000 (4.5%) of roughly 310,000 compounds showed an effect of 50% or more. Effects have a minus sign here. The sample as a whole holds a higher share of strong results than the screen did.

What follows are compounds tested against human ether-à-go-go-related gene (hERG) potassium channel (human, UniProt Q12809) (assay: primary screen, population patch clamp on CHO cells stably expressing hERG; higher = less effect of the substance).
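Note: peak tail current of the secondary pulse compared with the same well before compound.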

human ether-à-go-go-related gene (hERG) potassium channel, sequence (Q12809 whole entry, looked up): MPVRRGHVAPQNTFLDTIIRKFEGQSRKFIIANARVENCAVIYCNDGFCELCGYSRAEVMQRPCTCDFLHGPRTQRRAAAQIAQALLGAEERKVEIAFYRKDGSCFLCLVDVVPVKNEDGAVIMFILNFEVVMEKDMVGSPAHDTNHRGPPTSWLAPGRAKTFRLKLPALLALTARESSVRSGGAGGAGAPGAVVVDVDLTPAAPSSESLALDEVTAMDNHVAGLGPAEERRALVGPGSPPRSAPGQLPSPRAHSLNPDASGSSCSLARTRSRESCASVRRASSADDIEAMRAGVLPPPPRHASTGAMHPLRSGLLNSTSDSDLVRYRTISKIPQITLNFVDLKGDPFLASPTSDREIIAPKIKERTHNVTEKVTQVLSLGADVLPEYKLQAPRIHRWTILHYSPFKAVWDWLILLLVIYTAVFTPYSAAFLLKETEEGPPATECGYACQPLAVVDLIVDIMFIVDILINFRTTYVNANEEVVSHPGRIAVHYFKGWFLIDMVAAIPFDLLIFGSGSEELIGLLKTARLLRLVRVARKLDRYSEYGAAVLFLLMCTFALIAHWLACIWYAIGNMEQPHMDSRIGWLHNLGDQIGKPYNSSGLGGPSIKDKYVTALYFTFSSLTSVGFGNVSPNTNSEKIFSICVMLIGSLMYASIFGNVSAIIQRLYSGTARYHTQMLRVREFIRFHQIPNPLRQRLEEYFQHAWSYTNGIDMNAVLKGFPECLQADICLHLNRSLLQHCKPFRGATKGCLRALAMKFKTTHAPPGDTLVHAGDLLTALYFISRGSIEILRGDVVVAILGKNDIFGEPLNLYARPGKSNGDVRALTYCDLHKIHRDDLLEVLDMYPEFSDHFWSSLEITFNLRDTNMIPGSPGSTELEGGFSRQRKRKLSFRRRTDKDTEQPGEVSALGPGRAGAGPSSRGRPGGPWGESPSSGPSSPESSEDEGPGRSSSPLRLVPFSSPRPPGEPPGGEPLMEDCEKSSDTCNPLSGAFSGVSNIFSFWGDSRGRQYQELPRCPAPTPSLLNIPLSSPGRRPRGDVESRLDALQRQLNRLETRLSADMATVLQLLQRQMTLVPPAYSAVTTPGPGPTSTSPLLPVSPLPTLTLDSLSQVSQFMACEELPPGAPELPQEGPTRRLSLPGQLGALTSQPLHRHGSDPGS

Row | SMILES | hERG current change (%, negative = inhibition) at 10uM [%]
1 | Brc1ccccc1OCCCN1CCCC1.O=C(O)C(=O)O | -12.4
2 | O=C(c1ccccc1)N1CCN(C(=S)NCc2ccc3c(c2)OCO3)CC1 | -59.4
3 | CCOC(=O)C1(CCOc2ccccc2)CCN(C(=O)CCSC)CC1 | -42
4 | O=C(Nc1ccc2nc(-c3ccc4nc[nH]c4c3)[nH]c2c1)c1cccs1 | 17.1
5 | O=C(NCCS(=O)(=O)N1CCN(c2ccc(F)cc2)CC1)c1ccc(Br)o1 | -60.1
6 | O=C(/C(=C/O)N=Nc1ccccc1)c1ccncc1 | -12.1
7 | C/C(=N\NC(=S)NC(C)C)c1ccc(C(C)(C)C)cc1 | 11.1
8 | CC(=O)Nc1ccc(OCc2cccc([N+](=O)[O-])c2)cc1 | 8.84
9 | CC(CC1CC(C)(C)OC1=O)C(=O)Nc1ccc([N+](=O)[O-])cc1 (centres unmarked) | -51.4
10 | CCN(CC)S(=O)(=O)c1ccc2c(c1)c(=O)c(C(=O)NCCCN(C)c1ccccc1)cn2C | -12.2
11 | O=C(CSCc1ccc([N+](=O)[O-])cc1)NC1CC1 | -29.7
12 | O=C(NNc1ccnc2cc(Cl)ccc12)C1CCCCC1 | 16.1
13 | Cc1sc2ncnc(N3CCC(C(=O)NNC(=O)c4ccc(Cl)cc4)CC3)c2c1C | -11.2
14 | Cc1ccc(S(=O)(=O)N(C)CC(=O)O/N=C(\N)c2ccc([N+](=O)[O-])cc2)cc1 | -45.9
15 | CCn1c(SCC(=O)Nc2cc(C)on2)nnc1-c1ccc(S(=O)(=O)N2CCCC2)cc1 | -1.7
16 | COc1ccc(CCNC(=O)c2cc3c(=O)n4ccccc4nc3n(CC3CCCO3)c2=N)cc1OC (centres unmarked) | -78.4
17 | O=C(Nc1ccc2c(c1)OCO2)[C@@H]1CCCN1S(=O)(=O)c1cccc2cccnc12 | -6.18
18 | CC(=O)/C(C(=N)N1CCN(C(c2ccccc2)c2ccccc2)CC1)=C(\C)O | 8.3
19 | Cc1ccc(Nc2nc(N)nc(CSc3ncccn3)n2)cc1 | -18.7
20 | Nn1c(SCC(=O)Nc2ccc(S(N)(=O)=O)cc2)nnc1C(F)(F)F | 0.037
21 | COc1ccccc1C(CCNCc1ccccc1)c1ccc(OC(C)C)cc1 (centres unmarked) | -59.3
22 | COCCn1nnnc1C(c1ccc(Cl)cc1)N1CCN(C(=O)c2ccco2)CC1.Cl (centres unmarked) | -22.4
23 | CCN(CC)C(=O)Nc1ccc(C(=O)OC)cc1 | -1.77

Row | SMILES | hERG current change (%, negative = inhibition) at 10uM [%]
24 | COCCCNc1ccnc2c(Cl)cccc12 | -58.5
25 | COc1ccc(-c2noc(C(C)NS(=O)(=O)c3ccc(NC(C)=O)cc3)n2)cc1 (centres unmarked) | 17.5
26 | COc1ccc(OCCSc2nc3nc(C)cc(C)n3n2)cc1 | -13.1
27 | O=C(NCc1ccccc1Cl)C1CCN(c2ncnc3c2nc2n3CCCCC2)CC1 | -30.9
28 | Cc1ccc(S(=O)(=O)N/N=C/c2ccc(C(=O)O)cc2)cc1 | 15.2
29 | O=C(CCCc1nc(-c2ccccc2Cl)no1)NCc1cccnc1 | -2.1
30 | CC1CCN(C(=O)C(C)c2ccc([N+](=O)[O-])cc2)CC1 (centres unmarked) | -3.41
31 | Cn1ccnc1SCC(=O)N(C1CCCCC1)C1CCCCC1 | 3.29
32 | CCOC(=O)C1CCN(C(=O)c2cc3c(C)cc(C)cc3[nH]2)CC1 | -15.2
33 | O=c1c(C=NCc2cccnc2)c(C(F)(F)F)[nH]n1-c1nc2ccccc2s1 | 9.04
34 | O=[N+]([O-])c1ccc(-n2nncc2-c2ccc(Cl)cc2)cc1 | -72.7
35 | Cc1cc(C)nc(NS(=O)(=O)c2ccc(NC(=O)c3ccc4c(c3)OCO4)cc2)n1 | -0.197
36 | CCc1ccc(-c2cc(C)no2)cc1S(=O)(=O)N1CCN(c2ccccn2)CC1 | 4.29
37 | COc1cccc(CNCCc2c[nH]c3ccccc23)c1OC.Cl | -11.1
38 | Cc1cc(=O)oc2cc(OCC(=O)OC(C)C(=O)NC3CCCC3)ccc12 (centres unmarked) | 2.63
39 | COc1ccc(C(=O)NC(C)c2ccc(-n3ccnc3)cc2)c(OC)c1 (centres unmarked) | -53.8
40 | O=C1c2cccc3c([N+](=O)[O-])ccc(c23)C(=O)N1c1ccc(Cl)cn1 | 0.201
41 | CCCCCCn1c(=O)c(C(=O)Nc2cnccn2)c(O)c2ccccc21 | 1.2
42 | Cc1nc2ccccn2c1C(=O)NC1CCCCC1 | 1.83
43 | O=S(=O)(c1ccc(Nc2ccc(-c3ccc4c(c3)OCCO4)nn2)cc1)N1CCCC1 | 5.27
44 | O=C(N[C@@H]1CCC(=O)N(CC[C@H](Sc2ccc(Br)cc2)c2ccccc2)CC1)OCc1ccccc1 | 0.417
45 | COc1cccc(CCNCc2ccc(SC)cc2)c1.O=C(O)C(=O)O | -67.7
46 | COc1ccc(C(=O)Cn2nnc(-c3ccccc3NC(=O)C3CCCCC3)n2)cc1 | 2.23

Row | SMILES | hERG current change (%, negative = inhibition) at 10uM [%]
47 | Cc1ccc(C(=O)NC(C)C2CC3CCC2C3)cc1 (centres unmarked) | 19.1
48 | O=c1c2[nH]c3ccc(Br)cc3c2ncn1CCCn1ccnc1 | -64.4
49 | COc1ccc(NC(=S)N(CCCN2CCOCC2)C(C)c2cc3cccc(OC)c3o2)cc1 (centres unmarked) | -35.5
50 | COC(=O)c1cc(OC)c(OC)cc1NC(=O)c1cc(C(C)(C)C)oc1C | 5.71
51 | O=C(NCc1cccc(F)c1)C1CCN(S(=O)(=O)Cc2ccccc2)CC1 | 7.89
52 | COC(=O)CCN1CCC(c2cc(-c3cccc(C(F)(F)F)c3)n[nH]2)CC1 | -72.2
53 | COC(=O)CSC1=C(C#N)C(c2cccc(F)c2)CC(=O)N1 (centres unmarked) | 9.97
54 | NC(=O)Nc1ccc(Oc2c(F)c(F)c(F)c(F)c2F)cc1 | -11.5
55 | Cc1ccccc1-c1nc(CN2CCCC(C(=O)NCCCN3CCOCC3)C2)c(C)o1 (centres unmarked) | -7.84
56 | Fc1ccccc1-c1nc(NCCCN2CCOCC2)c2ccccc2n1 | -45.9
57 | C[C@]12C(=O)N(c3ccc(F)cc3)C(=O)N1[C@@H]1c3ccccc3OC[C@@H]1[C@H]2c1ccccc1 | 7.01
58 | C/C(=N/NC(=O)CNC(=O)c1ccco1)c1ccco1 | 2.11
59 | COc1cc(CN2CCC(n3nccc3NC(=O)CCCc3ccccc3)CC2)ccc1F | -66.5
60 | O=C(c1cccc(N2C(=O)C3C4C=CC(C4)C3C2=O)c1)N1CCN(c2ccccc2)CC1 (centres unmarked) | -1.68
61 | Cc1ccccc1OCc1nc(-c2ccc(NC(=O)c3ccco3)cc2)no1 | 5.41
62 | CC(C(=O)NC1CCCC1)N1CCN(S(=O)(=O)c2ccc(C(C)(C)C)cc2)CC1 (centres unmarked) | -19.8
63 | CN(CC(=O)Nc1ccc(Cl)cc1)C(=O)CCNC(=O)c1ccc(Cl)cc1 | -67.7
64 | O=C(O)C(=O)O.O=[N+]([O-])c1ccc(N2CCN(Cc3ccc([N+](=O)[O-])o3)CC2)cc1 | -71.1
65 | CCC(=O)N1CCN(c2ccc(Cl)cc2NC(=O)c2ccc3c(c2)OCCO3)CC1 | -37.2
66 | COCCN(CCOC)c1nc(-c2ccc(Cl)cc2)nc2ccccc12 | -5.82
67 | O=C(N/C(=C/c1ccc(Cl)cc1)c1nc2ccccc2[nH]1)c1ccco1 | 9.34
68 | CCOC(=O)N1CCC(NC(=O)c2cc(C(=O)Nc3ccc(OCC)cc3)ccc2CO)CC1 | 9.27
69 | COc1ccc(CN2CCN(c3ccccc3F)CC2)cc1O | -66.5

Row | SMILES | hERG current change (%, negative = inhibition) at 10uM [%]
70 | COc1cccc(/C=C/c2ccc3cccc(O)c3n2)c1 | 14.8
71 | CCCC(=O)n1nc(-c2cccnc2)nc1N | -27.1
72 | CCN(CC)S(=O)(=O)c1ccc(N2CCOCC2)c(NS(=O)(=O)c2ccc(C(C)C)cc2)c1 | -6.87
73 | CCOC(=O)c1ncn2c1[C@@H]1CCNC1C(=O)c1cc(OC)ccc1-2 (some centres unmarked) | -68.4
74 | CCc1cccc(NC(=S)N(CCOC)C(C)c2ccco2)c1 (centres unmarked) | -2.48
75 | COc1ccccc1C(=O)Oc1cc(N)n(S(=O)(=O)c2ccc(C)cc2)n1 | -7.77
76 | c1ccc(-c2csc(-c3ccc(-c4csnn4)cc3)n2)cc1 | 17.6
77 | O=C(c1ccccc1)N(Cc1ccc2c(c1)OCO2)Cc1nc2ccccc2c(=O)[nH]1 | -15.4
78 | CCOC(=O)/C=C/c1cnn(-c2ccccc2)c1 | 3
79 | C=CCN1C(=O)C(CC(=O)Nc2ccc(OCCC)cc2)N(CCCN2CCN(Cc3ccccc3)CC2)C1=S (centres unmarked) | -38.7
80 | O=C(CN1C(=O)NC2(CCCC2)C1=O)OCc1cc(=O)n2cc(Br)ccc2n1 | 0.0178
81 | CCN(CC(=O)Nc1c(F)cccc1F)C(=O)c1cc([N+](=O)[O-])ccc1N1CCCCC1 | -10.6
82 | O=C(CN1C(=O)C2CC=CCC2C1=O)NCC(=O)Nc1ccc(F)c(F)c1F (centres unmarked) | 7.55
83 | Br.COc1cccc(CNCC2CCCO2)c1 (centres unmarked) | 13.9
84 | COc1cc(NC(=O)C(C)Oc2ccccc2)cc(OC)c1 (centres unmarked) | -2.9
85 | COc1cc(CNC(C)C23CC4CC(CC(C4)C2)C3)ccc1OCC(=O)NC(C)(C)C.Cl (centres unmarked) | -4.99
86 | CCc1ccc(N2CC(C(=O)OCC(=O)Nc3ccc(C#N)cc3)CC2=O)cc1 (centres unmarked) | -57.9
87 | COc1ccc(C(=O)OCCN2C(=O)c3ccccc3C2=O)cc1 | -5.4
88 | CC(C)Cc1nc2oc3c(NCC4CCCO4)ncnc3c2c2c1CCC2 (centres unmarked) | -35.8
89 | OCCC1CCCCN1CC(O)COCc1ccc(Cl)cc1 (centres unmarked) | -7.29
